The values that follow come from PubChem BioAssay (NCI).

The panel holds about 83,000 compounds, 20% with a hit somewhere; the sample as a whole holds those more often.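 In brief: 96-well plates, 48 h treatment, single concentration, percent growth endpoint.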 A number with no mark means an inactive call. The source made the active and inactive calls. Rule for the calls: active = growth percent below 10; inactive = the rest.

The test relates to RPMI-8226 leukemia. In words: NCI-60 one-dose screen, 48 h (100 = growth as untreated, 0 = no growth, -100 = all killed). As to conditions: 10 µM unless noted.
Consider `COc1ccc2c(c1)CC/C(=C\c1cncc(Br)c1)C2=O`, for which the growth was 8.06% (active).
In the case of `COc1ccc2c(c1)C(=O)/C(=C/c1ccccn1)CC2` it was -10.3% (active); in that of `Cc1nc(Nc2ccc(F)c(Cl)c2)sc1C(=O)O`, 5.09% (active); in that of `CCOC(=O)c1sc(Nc2ccc(Cl)cc2)nc1C`, 7.4% (active).
Then `CC(=O)c1cc(C(=O)c2ccc3c(c2)Sc2ccccc2N3)n2ccccc12`, with 5.63% (active).
Then `CC(=O)O[C@H]1C(=O)[C@@]2(C)[C@H]([C@H](OC(=O)c3ccccc3)[C@]3(O)C[C@H](OC(=O)[C@H](OC(=O)CCC(=O)OC4CCC(S/N=C(N)/N=C(\N)N(C)C)CC4)[C@@H](NC(=O)c4ccccc4)c4ccccc4)C(C)=C1C3(C)C)[C@]1(OC(C)=O)CO[C@@H]1C[C@@H]2O` (stereo partly specified), with 14%; and `CC(=O)OC[C@H]1O[C@H](OC(C)=O)[C@H](NC(=O)/C=C/CCl)[C@@H](OC(C)=O)[C@@H]1OC(C)=O`, with 71.7%; and `COc1cc(-c2nc(C(=O)NCC(=O)NO)nn2-c2ccc(Cl)cc2)cc(OC)c1OC`, with 105%.
Consider `C=C1C(=O)O[C@H]2[C@H]1CC/C(COC(=O)NCCc1ccc(OC)c(OC)c1)=C\CC[C@@]1(C)O[C@@H]21`, for which the growth was 28.8%.
In the case of `CC/C=C\C[C@H](O)C/C=C1/C(=O)C=C[C@@]1(C)C/C=C\CCCC(=O)OC` it was 103%.
`Cc1ccc2oc(=O)cc(C3c4ccc([nH]4)C(c4cc(=O)oc5ccc(C)cc45)c4ccc([nH]4)C(c4cc(=O)oc5ccc(C)cc45)c4ccc([nH]4)C(c4cc(=O)oc5ccc(C)cc45)c4ccc3[nH]4)c2c1` (stereo unspecified): the growth is -21.3% (active).
